Screening results from PubChem.
KinaseGlo FLuc: Kinase-Glo luciferase inhibition (counter-screen). AID 1379. Potency, µM (top dose mostly 38.3 µM), for the others: top-dose activity change, negative = inhibition, actives largely listed as inhibitors. actives 0.28% (n = 200,000). Kinase-Glo luciferase, ATP luminescence, 8 min. Q27757; note: % is set by controls: 0 for no effect and ±100 for the full control effect; nearly all actives have a fitted effect of over 60% in size
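Inhibition of Kinase-Glo luciferase light generation was assessed at 10 uM ATP in pH 7.2 imidazole buffer, with luminescence measured after eight minutes at ambient temperature.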
SMN2 splice enh: increases expression of the SMN2 splice variant | HEK293 SMN2-luciferase splicing reporter, luminescence, 30-36 h | Potency, µM (doses to about 46.1 µM), without a hit: at the highest dose activity change, positive = activation, hits mostly activators | actives 2.8% (n = 210,000) | AID 1458; note: % of control where 0% means no effect; nearly all actives have a fitted effect of over 55% in size
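HEK293 cells carry an SMN2 […]–luciferase reporter in which exon 7 inclusion puts luciferase in frame. Cells were plated 10-12 h before compound addition, then incubated 30-36 h at 37C. ONE-Glo luminescence was read; sodium butyrate at 4.5 mM final served as control.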
NPC1 prom act: NPC1 promoter activation; Huh7 NPC1 promoter luciferase reporter, 24 h; actives 2.4% (n = 320,000); Potency, µM (top dose mostly 9.22 µM), for the others: at the top dose activation, actives largely listed as activators; note: % of control where 0% means no effect; nearly all actives have a fitted effect of over 60% in size
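Luminescence from an NPC1 promoter-driven luciferase reporter in stably transfected Huh7 cells was measured after 24 h compound treatment at 37 °C, followed by 10 min ambient incubation with luciferase detection reagent.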
Rab9 prom act: activators of Rab9 promoter. Huh7 Rab9 promoter-luciferase reporter, luminescence, 24 h. Potency, µM (titrated, usually from 9.22 µM), inactives show at the highest dose activation, negative = inhibition, actives largely listed as activators. actives 2.8% (n = 320,000). AID 485297; note: % of control where 0% means no effect; nearly all actives have a fitted effect of over 60% in size
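Cell-based reporter: Huh7 stable for Rab9 promoter-driven luciferase, plated in reduced-serum medium with 10% FBS at 1500 cells/well, compound-treated 24 h at 37 °C, luminescence read after 10 min reagent.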
ELG1 genotoxic: genotoxicity induction in ELG1-luciferase HEK293T cells; HEK293T ELG1-luciferase reporter, luminescence, 16 h; actives 1.3% (n = 330,000); AID 504466; Potency, µM (top dose mostly 46 µM), for inactives: at the highest dose activity change, positive = activation, usual class: activators; note: % of control where 0% means no effect; nearly all actives have a fitted effect of over 60% in size
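Genotoxic stress is detected as increased luminescence from luciferase-tagged ELG1 in HEK293T cells, measured with ONE-Glo after a 16 hr treatment at 37 °C.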
FLuc modulator: counter-screen for miR-21 project: firefly luciferase inhibitors or activators | actives 6.9% (n = 360,000) | purified FLuc, Km substrates, luminescence inhibition | P08659 | Potency, µM (titrated, usually from 57.5 µM), for the others: top-dose activity change, negative = inhibition, hits mostly inhibitors;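 note: plate controls were vehicle for no effect and reference inhibitor for full effect; nearly all actives have a fitted effect of over 55% in size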
Target sequence (P08659 whole entry, looked up): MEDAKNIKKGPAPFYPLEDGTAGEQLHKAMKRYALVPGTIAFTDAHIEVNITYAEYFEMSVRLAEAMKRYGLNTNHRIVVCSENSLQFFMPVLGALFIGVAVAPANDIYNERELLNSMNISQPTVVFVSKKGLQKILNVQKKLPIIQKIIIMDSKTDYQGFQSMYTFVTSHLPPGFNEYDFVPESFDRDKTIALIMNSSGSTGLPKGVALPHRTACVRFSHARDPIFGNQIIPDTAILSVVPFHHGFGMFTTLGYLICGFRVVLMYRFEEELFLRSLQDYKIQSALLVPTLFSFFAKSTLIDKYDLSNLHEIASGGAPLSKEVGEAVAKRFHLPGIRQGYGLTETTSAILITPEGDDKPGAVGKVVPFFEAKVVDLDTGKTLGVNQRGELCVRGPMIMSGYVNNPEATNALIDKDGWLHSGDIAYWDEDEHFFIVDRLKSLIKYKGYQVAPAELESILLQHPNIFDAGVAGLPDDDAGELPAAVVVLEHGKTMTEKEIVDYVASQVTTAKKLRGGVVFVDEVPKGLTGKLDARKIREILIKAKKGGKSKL
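Purified P. pyralis luciferase, 10 nM final, with Km-level 10 uM D-luciferin and 10 uM ATP in 50 mM Tris acetate pH 7.5, 10 mM Mg acetate, 0.01% Tween-20, 0.05% BSA; 6-point qHTS titration about 60 µM downward; luminescence read.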
The depositor's hits bear a star; ? = inconclusive; . = no result given; [ ] = dose if it differs, or a comment. Shown are actives, neighbours in structure and some others; about 7.5% of the full set was active somewhere. Calls come from the whole dose curve; as a rule, active = well fitted curve in the direction sought with a large enough effect; inconclusive = small, poorly fitted or top-dose-only effect, or another doubt; inactive = no such curve, though single readings can be large; an effect the other way counts as inactive or inconclusive. Potency is the fitted concentration of half-maximal effect.

SMILES	KinaseGlo FLuc	SMN2 splice enh	NPC1 prom act	Rab9 prom act	ELG1 genotoxic	FLuc modulator
O=C(O)c1ccc(C=C(c2nc3ccccc3s2)c2nc3ccccc3s2)cc1	7%	0%	-3%	2%	-1%	12µM*
Cc1nc2cc(-c3ccccc3)sc2c(=O)n1N	2.2µM*	1.4µM*	?	?	-21%	0.67µM*
Cn1c(=O)c2sccc2n2c(CCC(=O)NCc3ccc(F)cc3)nnc12	.	3%	.	.	.	-2%
CC(C)c1ccc(OCC(=O)Nc2ccc(S(=O)(=O)Nc3ncccn3)cc2)cc1	.	3%	.	.	.	9.5µM*
Nc1cc(-c2nn[nH]n2)ccc1F	0%	-14%	-4%	6%	0%	-1%
COc1ccc(-c2cc(C(=O)N3CCCCCC3)no2)cc1OC	.	.	?	?	?	24µM*
O=C(NNC(=O)c1ccccc1O)c1cccc(Br)c1	.	.	?	19%	13%	17µM*
CCCCNC(=O)CN1C(=O)c2c(c3ccccc3n2C)C1c1ccc(OC)cc1 (configuration not stated)	.	.	.	.	.	2%
Cc1cccc(/C(N)=N/OC(=O)C23CC4CC(CC(C4)C2)C3)c1	-6%	-30%	19%	?	?	4.3µM*
COc1ccc(Nc2cccccc2=O)cc1	-4%	2%	29%	22%	3%	?
CCOC(=O)C1CCCN(C(=O)c2cn(C)c3ccc(S(=O)(=O)N4CCCC4)cc3c2=O)C1 (configuration not stated)	2%	11µM*	0%	-8%	2%	-1%
Cc1nn(CC(=O)NCc2ccccc2)c(C)c1[N+](=O)[O-]	-5%	-12%	-2%	0%	0%	2%
COCCn1c(C)cc(C2=NNC(=Nc3ccc(OC)cc3)SC2)c1C	-4%	11%	-2%	?	-2%	?
Cn1ccnc1SCC(=O)c1cccc(Br)c1	-8%	14%	18%	?	?	15µM*
COc1ccc2[nH]c3c(NCc4ccco4)ncnc3c2c1	-6%	2%	?	4µM*	9%	9.5µM*
CN(CCCNC(=O)c1cccc(N2CCCC2=O)c1)c1ccccc1	9%	3.2µM*	1%	0%	-1%	-6%
Cc1ccc(CNC(=O)CN2c3cccc4cccc(c34)S2(=O)=O)cc1	.	.	1%	-5%	0%	15µM*
CCC(CC)NC(=O)/C=C/c1ccccc1Cl	-11%	?	21%	27%	16%	?
O=C(NC1CC1)c1ccc(Cn2c(SCc3ccccc3F)nc3cccnc32)cc1	.	.	.	.	.	4.8µM*
Cc1ccc(NC(=O)N2CCc3c([nH]c4ccccc34)C2c2ccccc2F)c(Cl)c1 (configuration not stated)	.	.	.	.	.	-1%
CCC1=[N+](C)CCn2c(C)ccc21	-3%	-12%	-4%	-3%	-2%	1%
CCS(=O)(=O)N1CCN(c2ccccc2F)CC1	2%	0%	-3%	-8%	3%	-2%
CCOC(=O)c1cc(/C(C)=N/OC(=O)c2ccc(Cl)cc2)on1	.	.	1%	1%	0%	0%
CCN(CC)CCCC(C)n1c(-c2ccccc2)nc2c(NCCO)nc(C)nc21 (configuration not stated)	3%	-11%	.	.	.	.
O=C(Cn1ncc2c3ccccc3n(Cc3ccccc3)c2c1=O)NCCCN1CCCCC1	.	9%	.	.	.	1%
SMILES	KinaseGlo FLuc	SMN2 splice enh	NPC1 prom act	Rab9 prom act	ELG1 genotoxic	FLuc modulator
Cc1ccc(N(Cc2ccccc2)C(=O)c2cc(S(=O)(=O)N3CCOCC3)ccc2F)cc1	.	.	-2%	1%	0%	19µM*
Nc1cc2nc[nH]c2cc1N	-10%	3%	-7%	11%	19%	15µM*
COc1ccc(-n2c(C)cc(/C=C3\SC(=S)N(Cc4ccco4)C3=O)c2C)cc1	-3%	1%[1.84 µM]	18%	?	3%	?
Cc1cccc(-c2cc(C(=O)NCc3ccccn3)c3ccccc3n2)c1	1%	12%	9%	17%	-2%	8.5µM*
Cc1ccc(NC(=O)Cn2nnc(-c3nc(-c4ccncc4)no3)c2N)cc1	.	.	.	.	.	-4%
FC(F)(F)c1cc(-c2cccc(Br)c2)nc2ncnn12	.	15%	.	.	.	-1%
Cc1nc(NCCc2ccccc2)sc1C(=O)O	.	.	?	29%	13%	17µM*
Cc1ccc(CSCC(=O)Nc2ccc3c(c2)OCO3)cc1	1%	7%	11%	0%	-1%	-16%
Cc1cccnc1Nc1nc(-c2ccccn2)cs1	-7%	.	?	-1%	5.8µM*	?
COc1ccc(Cn2c(CCC(=O)Nc3ccc(OC)c(Cl)c3)nc3cccnc32)cc1	.	-7%	.	.	.	0%
COC(=O)c1cc(-c2ccccc2)sc1N	-1%	-34%	25%	26%	?	21µM*
CCOC(=O)Cc1ccc(NC(=O)NCc2cccn2Cc2ccccc2)cc1	.	.	.	.	.	-11%
COc1cccc(-c2cc(C(=O)N3CCCCC3C)no2)c1 (configuration not stated)	2%	18µM*	1.6µM*	2.2µM*	9.2µM*	8.5µM*
O=C(NNc1nc2cc3c(cc2s1)OCCO3)c1ccc(F)cc1	1%	24%	17%	27%	6%	?
O=C(Cc1ccccc1)Nc1nc2ccccc2s1	1%	?	25%	27%	13%	27µM*
CCOc1ccc(-c2c(C)nn3c(C)c(C(=O)NC(C)c4ccccc4)cnc23)cc1OCC (configuration not stated)	.	.	.	.	.	-1%
Cc1cccc(-c2noc(-c3ccc(NC4CCCC4)c([N+](=O)[O-])c3)n2)c1	.	.	.	.	.	-20%
Cc1cccc(NC(=O)c2cnn(-c3ccccc3)c2C)c1C	.	.	2.8µM*	4µM*	?	?
CN(C)c1ccc(/C=N/NC(=O)c2ccc3c(c2)OCO3)cc1	.	.	?	?	?	8.5µM*
O=C(c1ccc2c(c1)N(Cc1ccc(Cl)cc1)C(=O)c1ccccc1S2(=O)=O)N1CCc2ccccc21	.	-7%	.	.	.	-4%
CNc1ccc(Br)cc(C(=O)/C=C/c2cccc(OC)c2OC)c1=O	-5%	.	-1%	-5%	-13%	?
Clc1ccccc1N/N=C/c1ccc2c(c1)OCO2	-25%	20µM*	2.8µM*	2.8µM*	?	11µM*
CC1=C(C(=O)Nc2cccc(C(=O)NCc3ccc(F)cc3)c2)SCCO1	.	.	-4%	-10%	-3%	-18%
C(=N\Nc1ccccn1)/c1ccc(N2CCOCC2)cc1	-20%	13µM*	3.2µM*	2.8µM*	?	6µM*
CCc1ccc(C(=O)COC(=O)c2ccccc2OC)cc1	.	.	2.2µM*	3.2µM*	?	0.48µM*
CN(C(=O)Cn1cnc2onc(-c3ccc(F)cc3)c2c1=O)c1ccccc1Cl	.	.	.	.	.	-8%
